Test results: PubChem BioAssay (NCI)
This is part of a sample that, as a whole, favours compounds with a hit. Of some 83,000 tested, about 20% had one in any assay.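 96-well plates, one dose, 48 hours. Percent growth reported; active if below 10.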 Values without a mark were called inactive. The source made the active and inactive calls.

Tests used:
Assay in all cases: NCI-60 one-dose screen, 48 h (100 = growth as untreated, 0 = no growth, -100 = all killed)
[1] = test system: BT-549 breast; settings: 10 µM unless noted
[2] = test system: MDA-MB-435 melanoma; settings: 10 µM unless noted
[3] = test system: SW-620 colon; settings: 10 µM unless noted
[4] = test system: MCF7 breast; settings: 10 µM
[5] = test system: HCT-116 colon; settings: 10 µM unless noted
[6] = test system: HCC-2998 colon; settings: 10 µM unless noted
[7] = test system: KM12 colon; settings: 10 µM unless noted

SMILES | growth [1] | growth [2] | growth [3] | growth [4] | growth [5] | growth [6] | growth [7]
CCn1c(SCC(=O)Nc2cc(C(F)(F)F)ccc2Cl)nc2ccccc2c1=O | 64.3% | 18.1% | 49.1% | 28.9% | 32.2% | 11.7% | 10.3%
Cc1cccc2c(=O)c3c(sc12)c(NCCCNCCO)nc1ccccc13 | 73% | 29.5% | -51.6% (active) | -61% (active) | -30.3% (active) | 12.7% | 33.6%
Clc1ccc(COc2ccc(Nc3ncnc4onc(-c5ccccc5)c34)cc2)cc1 | 89.1% | 73.1% | 68.1% | 75.9% | 72.1% | 106% | 88.9%
CN1CCN(Cc2ccc(C(=O)Nc3cncc(C#Cc4cnc5cccnn45)c3)cc2C(F)(F)F)CC1 | 78.3% | 57.7% | 21.8% | 20.4% | 13% | 90% | 12.7%
O=C1N=c2ccccc2=C1c1sc(=Nc2ccccc2)n(Nc2ccccc2)c1O | 106% | -23% (active) | 108% | 103% | 104% | 116% | 103%
O=C(Cn1cc(COc2ncnc3c2cnn3-c2ccccc2)nn1)Nc1cccc2ccccc12 | 99.5% | 94% | 99.1% | 85% | 102% | 104% | 93.8%
Cc1ccc(N=NC2C(=O)N(c3ccc(Cl)cc3)N(c3ccc(Cl)cc3)C2=O)cc1 | 95.2% | 103% | 96.4% | 85.5% | 97.2% | 109% | 90.3%
COCCN(C(=O)Cc1cccs1)C(C(=O)NCc1ccc(OC)cc1)c1ccc(C(C)C)cc1 (stereo not drawn) | 93.9% | 104% | 85.3% | 85.4% | 68.7% | 81.4% | 84.2%
CC(=Nc1ccccc1)C1=C(O)C(Cc2ccc(F)cc2)NC1=O (stereo not drawn) | 36.8% | -53.7% (active) | 27.4% | 16.3% | 27.5% | 60.4% | 24.5%
